Read-out in test [1]: Macrophage colony-stimulating factor (MCSF), CSF1 (gene 1435)
The test can be described thus: BSK_hDFCGF_MCSF: BioMAP Diversity Plus: hDFCGF Assay for Macrophage colony-stimulating factor (MCSF) Biomarker Activity (AID 2283060). Conditions: primary human foreskin fibroblasts; actives raise or lower the signal. The method in brief: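 fibroblasts (human foreskin, primary), 24 h post-dose; M-CSF by ELISA; bidirectional fit, DMSO = baseline.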

Test [2] is described as follows: BSK_hDFCGF_SRB: Viability Assessment in the BioMAP Diversity Plus: hDFCGF Assay (AID 2283061).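 Also: cells exposed to compound for 24 h before the read.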 As to conditions: primary human foreskin fibroblasts. The method in brief:
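SRB-based viability read on primary human skin fibroblasts at 24 h: TCA fixation, 0.1% dye, 560 nm. Gain or loss of signal is fitted against the DMSO negative control.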

Read-out in test [3]: TIMP metallopeptidase inhibitor 1 (TIMP1), TIMP1 (gene 7076)
Put plainly: BSK_hDFCGF_TIMP1: BioMAP Diversity Plus: hDFCGF Assay for TIMP metallopeptidase inhibitor 1 (TIMP1) Biomarker Activity (AID 2283062). Conditions: primary human foreskin fibroblasts; actives raise or lower the signal. The method in brief:
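Bidirectional curve fitting against DMSO baseline yielded this endpoint, based on ELISA detection of TIMP-1 in primary human foreskin fibroblasts exposed to compound for 24 h.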

Read-out in test [4]: Monokine induced gamma interferon (MIG), CXCL9 (gene 4283)
The test can be described thus: BSK_hDFCGF_MIG: BioMAP Diversity Plus: hDFCGF Assay for Monokine induced gamma interferon (MIG) Biomarker Activity (AID 2283063). As to conditions: primary human foreskin fibroblasts; actives raise or lower the signal. The method in brief:
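Endpoint derived by bidirectional fitting relative to DMSO; MIG quantified via ELISA in primary human foreskin fibroblasts harvested 24 h after dosing.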

Read-out in test [5]: Matrix Metallopeptidase 1 (MMP1), MMP1 (gene 4312)
Put plainly: BSK_hDFCGF_MMP1: BioMAP Diversity Plus: hDFCGF Assay for Matrix Metallopeptidase 1 (MMP1) Biomarker Activity (AID 2283064). As to conditions: primary human foreskin fibroblasts; actives raise or lower the signal. The method in brief: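 MMP1 levels quantified by ELISA 24 h after dosing human dermal fibroblast cultures, with parallel SRB total-protein staining for overt cytotoxicity. Data fitted in both directions against DMSO baseline.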

Read-out in test [6]: Vascular cell adhesion molecule 1 (VCAM1), VCAM1 (gene 7412)
Put plainly: BSK_hDFCGF_VCAM1: BioMAP Diversity Plus: hDFCGF Assay for Vascular cell adhesion molecule 1 (VCAM1) Biomarker Activity (AID 2283065). Conditions: primary human foreskin fibroblasts; actives raise or lower the signal. Put shortly:
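Measured after 24 h chemical treatment of primary human skin fibroblasts, VCAM-1 was detected by ELISA and concentration-response analysed in both directions versus DMSO vehicle.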

Read-out in test [7]: Plasminogen activator inhibitor-1 (PAI1), SERPINE1 (gene 5054)
Put plainly: BSK_hDFCGF_PAI1: BioMAP Diversity Plus: hDFCGF Assay for Plasminogen activator inhibitor-1 (PAI1) Biomarker Activity (AID 2283066). As to conditions: primary human foreskin fibroblasts; actives raise or lower the signal. The method in brief:
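PAI-1 levels in human dermal foreskin fibroblasts were quantified by ELISA 24 h after dosing, with gain or loss analysed against DMSO. Overt cytotoxicity was checked by sulforhodamine B total-protein staining in parallel cultures.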

Read-out in test [8]: Intercellular Adhesion Molecule 1 (ICAM1), ICAM1 (gene 3383)
Put plainly: BSK_KF3CT_ICAM1: BioMAP Diversity Plus: KF3CT Assay for Intercellular Adhesion Molecule 1 (ICAM1) Biomarker Activity (AID 2283067). As to conditions: primary human keratinocytes with fibroblasts; actives raise or lower the signal. The method in brief: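 Bidirectional curve fitting against a DMSO baseline was applied to ICAM-1 ELISA signal from primary human skin co-cultures harvested 24 h after treatment, with SRB staining of parallel wells for overt cytotoxicity.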

Read-out in test [9]: Interferon-gamma inducible Protein 10 (IP10), CXCL10 (gene 3627)
Put plainly: BSK_KF3CT_IP10: BioMAP Diversity Plus: KF3CT Assay for Interferon-gamma inducible Protein 10 (IP10) Biomarker Activity (AID 2283068). As to conditions: primary human keratinocytes with fibroblasts; actives raise or lower the signal. The method in brief: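 ELISA read-out of IP-10 after 24 h chemical dosing of human skin primary co-culture (keratinocytes, foreskin fibroblasts). Gain or loss of signal relative to DMSO, bidirectional curve fit.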

Test [10] in a line: BSK_KF3CT_SRB: Viability Assessment in the BioMAP Diversity Plus: KF3CT Assay (AID 2283069).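 Also: read 24 h after compound addition.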 As to conditions: primary human keratinocytes with fibroblasts. The method in brief: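 Cytotoxicity was gauged by SRB staining (0.1% SRB, 10% TCA fixation, 560 nm) of parallel cultures at 24 h. The cells were primary human skin keratinocytes co-cultured with fibroblasts, and activity was fitted in both directions against DMSO.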

Read-out in test [11]: Interleukin-1 alpha (IL1a), IL1A (gene 3552)
The test can be described thus: BSK_KF3CT_IL1a: BioMAP Diversity Plus: KF3CT Assay for Interleukin-1 alpha (IL1a) Biomarker Activity (AID 2283070). Conditions: primary human keratinocytes with fibroblasts; actives raise or lower the signal. Put shortly: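 IL-1a was detected by ELISA 24 h after chemical treatment of a co-culture of human skin keratinocytes and foreskin fibroblasts. Gain or loss of signal was fitted against the DMSO baseline.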

Read-out in test [12]: TIMP metallopeptidase inhibitor 2 (TIMP2), TIMP2 (gene 7077)
Put plainly: BSK_KF3CT_TIMP2: BioMAP Diversity Plus: KF3CT Assay for TIMP metallopeptidase inhibitor 2 (TIMP2) Biomarker Activity (AID 2283071). As to conditions: primary human keratinocytes with fibroblasts; actives raise or lower the signal. Put shortly:
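TIMP-2 measured by ELISA at 24 h in human keratinocyte/fibroblast primary co-cultures exposed to chemicals. Both increases and decreases were fitted against DMSO. Parallel cultures were stained with SRB for total protein as an overt-cytotoxicity check.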

Read-out in test [13]: Transforming growth factor beta 1 (TGFb1), TGFB1 (gene 7040)
Put plainly: BSK_KF3CT_TGFb1: BioMAP Diversity Plus: KF3CT Assay for Transforming growth factor beta 1 (TGFb1) Biomarker Activity (AID 2283072). As to conditions: primary human keratinocytes with fibroblasts; actives raise or lower the signal. Put shortly:
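ELISA quantifies TGF-b1 at 24 h post-dose in a primary human skin co-culture of keratinocytes and fibroblasts, with gain or loss judged against DMSO. Parallel SRB total-protein staining flags overt cytotoxicity.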

Read-out in test [14]: C-C motif chemokine 2 (Homo sapiens) (UniProt P13500)
Put plainly: BSK_KF3CT_MCP1: BioMAP Diversity Plus: KF3CT Assay for Monocyte Chemoattractant Protein 1 (MCP1/CCL2) Biomarker Activity (AID 2283073). As to conditions: primary human keratinocytes with fibroblasts; actives raise or lower the signal. The method in brief: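 Biomarker MCP-1 is measured by ELISA in primary human keratinocytes co-cultured with foreskin fibroblasts, 24 h after chemical treatment; DMSO serves as the negative control and activity baseline.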

Read-out in test [15]: Matrix Metallopeptidase 9 (MMP9), MMP9 (gene 4318)
The test can be described thus: BSK_KF3CT_MMP9: BioMAP Diversity Plus: KF3CT Assay for Matrix Metallopeptidase 9 (MMP9) Biomarker Activity (AID 2283074). As to conditions: primary human keratinocytes with fibroblasts; actives raise or lower the signal. Put shortly:
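MMP-9 quantified by ELISA after 24 h chemical treatment of primary human skin keratinocyte/fibroblast co-cultures; gain or loss fitted against DMSO, with parallel SRB staining (0.1% SRB, 560 nm) for overt cytotoxicity.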

Read-out in the next test: CD40, CD40 (gene 958)
Put plainly: BSK_LPS_CD40: BioMAP Diversity Plus: LPS Assay for CD40 Biomarker Activity (AID 2283076). Conditions: primary human HUVEC with PBMC; actives raise or lower the signal. The method in brief: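 Using a multiplexed primary human co-culture (umbilical vein endothelium plus PBMC), CD40 was read by ELISA 24 h after dosing, with cytotoxicity tracked by sulforhodamine B staining of parallel cultures and activity fitted bidirectionally versus DMSO.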

Read-out in test [16]: E-selectin (Homo sapiens) (UniProt P16581)
The test can be described thus: BSK_LPS_Eselectin: BioMAP Diversity Plus: LPS Assay for Eselectin Biomarker Activity (AID 2283077). As to conditions: primary human HUVEC with PBMC; actives raise or lower the signal. Put shortly: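 Dose chemical onto LPS-driven HUVEC/PBMC co-culture; after 24 h, run ELISA for E-selectin; fit up- and down-going responses relative to DMSO control.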

Read-out in test [17]: Interleukin-8 (IL8), CXCL8 (gene 3576)
Put plainly: BSK_LPS_IL8: BioMAP Diversity Plus: LPS Assay for Interleukin-8 (IL8) Biomarker Activity (AID 2283078). As to conditions: primary human HUVEC with PBMC; actives raise or lower the signal. The method in brief:
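In this LPS system, chemical-treated human umbilical vein endothelium/PBMC co-cultures were harvested at 24 h for IL-8 ELISA.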

A short description of test [18]: BSK_LPS_SRB: Viability Assessment in the BioMAP Diversity Plus: LPS Assay (AID 2283079).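 Also: total protein by sulforhodamine B absorbance as a cytotoxicity measure; measured one day after compound addition; fitted in both directions against DMSO so loss or gain of signal counts.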 Conditions: primary human HUVEC with PBMC. The method in brief: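 Cytotoxicity endpoint in human endothelial–PBMC co-culture: 24 h exposure, then SRB (0.1%) staining, 560 nm read.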
Read-out in test [19]: urokinase plasminogen activator (uPA), PLAU (gene 5328)
Put plainly: BSK_KF3CT_uPA: BioMAP Diversity Plus: KF3CT Assay for urokinase plasminogen activator (uPA) Biomarker Activity (AID 2283075). Conditions: primary human keratinocytes with fibroblasts; actives raise or lower the signal. The method in brief:
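ELISA read-out of uPA 24 h after dosing human skin keratinocytes co-cultured with foreskin fibroblasts. Signal change fitted both ways relative to DMSO; sulforhodamine B on parallel cultures marks overt cytotoxicity.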

A structure can be active in one record and inactive in another. The source made the active and inactive calls. The calls were made as follows: active = hit-call score of the fitted dose curve at least 0.9, where 1 is the maximum; inactive = score below 0.9.

Sequence of E-selectin (Homo sapiens) (P16581 whole entry, looked up): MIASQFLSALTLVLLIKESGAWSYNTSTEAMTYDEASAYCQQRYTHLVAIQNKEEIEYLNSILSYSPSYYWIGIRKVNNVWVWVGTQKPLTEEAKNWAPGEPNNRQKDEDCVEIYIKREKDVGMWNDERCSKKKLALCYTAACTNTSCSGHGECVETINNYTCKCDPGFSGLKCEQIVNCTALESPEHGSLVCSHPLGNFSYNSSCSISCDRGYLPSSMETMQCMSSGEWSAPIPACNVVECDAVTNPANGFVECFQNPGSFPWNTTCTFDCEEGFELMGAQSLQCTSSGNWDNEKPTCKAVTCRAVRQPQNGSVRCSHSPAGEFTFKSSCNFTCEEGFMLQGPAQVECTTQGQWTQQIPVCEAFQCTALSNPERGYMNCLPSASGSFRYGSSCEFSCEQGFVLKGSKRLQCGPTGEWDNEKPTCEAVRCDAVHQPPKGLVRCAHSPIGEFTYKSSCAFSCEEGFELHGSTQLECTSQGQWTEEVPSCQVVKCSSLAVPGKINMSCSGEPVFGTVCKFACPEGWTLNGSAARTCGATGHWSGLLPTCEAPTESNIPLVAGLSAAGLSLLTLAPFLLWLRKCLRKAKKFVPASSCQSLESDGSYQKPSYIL

On to `CCCCNc1ccccc1`, for which the outcome in [1], in test [2], in [3], in [4], in [5] and in [6] was inactive. Also, the outcome in [7], in [8], in test [9], in [10], in test [11] and in test [12] was inactive. In addition, the outcome in [13] was “inactive”; in test [14], “inactive”; in test [15], “inactive”; in the test with CD40, CD40 (gene 958), “inactive”; in test [16], “inactive”; in test [17], “inactive”. Further, in test [18], the outcome was inactive.

For the molecule `FC(F)(F)C(F)(F)C(F)(F)C(F)(F)C(F)(F)C(F)(F)CCS`, the result in [1], in test [2], in test [3], in test [4], in test [5] and in test [6] was inactive. Moreover, the result in [7], in test [9], in [10], in test [11], in test [12] and in test [14] was inactive. For the same molecule, the outcome in test [15] is “inactive”; in test [19] it was “inactive”; in the test with CD40, CD40 (gene 958) it was “inactive”; in [16], “inactive”; in test [17], “inactive”; in test [18], “inactive”.

For the molecule `C=CC(F)(F)C(F)(F)C(F)(F)C(F)(F)C(F)(F)C(F)(F)C(F)(F)C(F)(F)C=C`, the outcome in test [1], in [2], in test [3], in test [5], in [6] and in [7] was inactive. Also, the result in test [8], in [9], in test [10], in test [11], in test [12] and in test [14] was inactive. Also, the outcome in [15] is “inactive”; in the test with CD40, CD40 (gene 958), “inactive”; in test [16] it was “inactive”; in test [17] it was “inactive”; in [18], “inactive”. Also, the AC50 in test [2] is 3.33 µM (active).

For the molecule `C=C(C)C(=O)OCCC(F)(F)C(F)(F)C(F)(F)C(F)(F)C(F)(C(F)(F)F)C(F)(F)F`, the result in test [1], in [2], in test [3], in test [4], in test [5] and in test [6] was inactive. In addition, the outcome in test [7], in [9], in test [10], in test [11], in test [12] and in test [14] was inactive. For the same molecule, the outcome in test [15] was “inactive”; in the test with CD40, CD40 (gene 958), “inactive”; in test [16], “inactive”; in test [17] it was “inactive”; in test [18] it was “inactive”.

`OCC(F)(F)C(F)(F)C(F)(F)C(F)F`: the outcome in test [1], in test [2], in [3], in test [4], in test [5] and in test [6] was inactive. Also, the result in test [7], in [8], in test [9], in [10], in test [11] and in [12] was inactive. Also, the outcome in [14] is “inactive”; in test [15] it was “inactive”; with CD40, CD40 (gene 958), “inactive”; in test [16], “inactive”; in [17], “inactive”; in test [18], “inactive”. In addition, the AC50 in test [7] is 1.98 µM (active).

The record behind these values is PubChem BioAssay (EPA / NIEHS).
